Screens from PubChem.
Insulin prom inh – TRM-6 insulin promoter activity inhibition. TRM-6 cells (human fetal islet line), insulin promoter-eGFP reporter, imaging; reporter expression induced with tamoxifen. inhibition, % at 2 µM. 0.9% of 130,000 active. AID 1273;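 active means inhibition above the mean plus 3 SD, with well images judged a real hit on visual review, cut at about 60% in these data, passing the limit was not always enough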
SDO1 yeast rescue – restores growth of sdo1-depleted yeast | S. cerevisiae sdo1-depleted JHY4D growth rescue, OD600 30 h; active compounds read high; pdr5 snq2 efflux-pump mutant strain | z-score at 10 µM | 0.21% of 140,000 active;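 active means z-score above 3 at both the 24 hr and the 30 hr optical density reads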;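 further: z-score against mean and SD of all compound wells on the same plate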
ROMK primary – modulates human ROMK potassium channel activity | B-score at 10 µM | Tet-inducible ROMK, thallium flux fluorescence; actives lie on both sides | 2% of 130,000 active | P48048;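 active means signal ratio slope over the read window, or its plate-corrected B-score, at least 3 SD from the plate mean, either direction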;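 further: B-score of the F/F0 ratio slope over 7 to 12 s after thallium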
Target sequence (P48048 whole entry, looked up): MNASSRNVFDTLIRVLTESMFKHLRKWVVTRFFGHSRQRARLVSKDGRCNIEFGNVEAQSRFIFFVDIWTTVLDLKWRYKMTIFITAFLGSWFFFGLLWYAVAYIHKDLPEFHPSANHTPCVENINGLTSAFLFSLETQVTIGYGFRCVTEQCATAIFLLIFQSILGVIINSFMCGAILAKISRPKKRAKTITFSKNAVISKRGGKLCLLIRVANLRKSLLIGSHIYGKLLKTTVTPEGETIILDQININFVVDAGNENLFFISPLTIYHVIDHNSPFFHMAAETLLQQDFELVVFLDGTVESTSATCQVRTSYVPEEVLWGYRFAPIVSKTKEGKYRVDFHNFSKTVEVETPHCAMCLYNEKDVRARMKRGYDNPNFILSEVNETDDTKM
Measles CPE – protection of cells from measles virus; AID 841; Measles virus-infected cells, CPE protection, absorbance; protection (pct of control), % at 4 µM; 1.5% of 140,000 active; in the data active means protection mostly above about 24%, no sharp cut-off; inactive means mostly below about 26%
sdo1 rescue conf – confirmation of growth rescue in SDO1-depleted yeast, bone marrow failure; shares compounds with SDO1 yeast rescue; S. cerevisiae JHY4D (SDO1-depleted) growth rescue, OD600, 30 h; active compounds read high; efflux-deficient strain, SNQ2 and PDR5 mutated; OD recovery (concentration not given with the values); 44% of 440 active; AID 949;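 active means yeast growth recovered at 30 hours, either rising with dose fitted slope above 0.001 or with average optical density gain above 0.07, some results past the limit were not filed as active; inactive means growth falling with dose or no effect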;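 further: gain in OD600 from 0 h to 30 h averaged across all seven doses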
The depositor's hits bear a star; ! = repeats disagree; [ ] = remark or other dose. Hits are enriched below; roughly 3% of the tested compounds scored in any of these assays.

For COc1ccc(-n2c(SCCC#N)nnc2-c2cc(Cl)ccc2OC)cc1Cl the results were SDO1 yeast rescue -1.4[9 µM], ROMK primary 0.34 and Measles CPE 5.
Screening CCOC(=O)c1[nH]c2ccccc2c1NC(=O)CN1CCCCC1 returned Insulin prom inh -6, SDO1 yeast rescue -0.56 and Measles CPE 2.
`S=c1sc2c(N3CCOCC3)ncnc2n1-c1ccccc1` gave SDO1 yeast rescue 7.6*, Measles CPE 5 and sdo1 rescue conf 0.029.
Screening COc1cc(NCCCC(C)N)c2ncccc2c1 (configuration not stated) returned Insulin prom inh -44, SDO1 yeast rescue -0.36[11.1 µM], ROMK primary -1.5 and Measles CPE 4.
Screening Cc1onc(-c2ccccc2Cl)c1C(=O)OCC(=O)c1c(N)n(C)c(=O)n(C)c1=O returned ROMK primary 1.2.
`Cc1[nH]n2c(=O)c3c(nc2c1-c1ccc(Cl)cc1)CCC3` gave Insulin prom inh -65, SDO1 yeast rescue 1.9, ROMK primary -1.5 and Measles CPE 3.
Screening CCOc1cc(C(=O)NCc2ccc(-c3nc4ccccc4o3)cc2)cc(OCC)c1OCC returned Insulin prom inh -10, SDO1 yeast rescue 1.2, Measles CPE 4 and sdo1 rescue conf 0.048.
CN(CC(=O)NC1CCCCCCC1)S(=O)(=O)c1cnc[nH]1 was read as Insulin prom inh 7 and ROMK primary -0.87.
CCN(C(=O)CSc1nnnn1-c1ccccc1)C1CCS(=O)(=O)C1 (configuration not stated) was read as Insulin prom inh -81 and ROMK primary 0.66.
Cc1ccc(N2C(=O)C3C4CC(=O)C(c5ccccc54)C3C2=O)cc1C (configuration not stated) was read as SDO1 yeast rescue 0.98 and Measles CPE 28.
Cc1ccc(SCC(=O)Nc2cccc(NC(=O)c3ccco3)c2)cc1 was read as Insulin prom inh -21, SDO1 yeast rescue -0.83 and Measles CPE 9.
Cc1c(Cl)cccc1NC(=O)c1ccc(-n2ccnc2)nc1 was read as Insulin prom inh 30, SDO1 yeast rescue 3.5*, Measles CPE 5 and sdo1 rescue conf 0.051.
For CC(C)c1ccc(CNC(=O)C(=O)NCC2CCCO2)cc1 (configuration not stated) the results were Insulin prom inh 31 and ROMK primary -0.09.
Screening COC(=O)C1C(=O)OC(C)(C)C1C(C)C(=O)c1ccccc1 (configuration not stated) returned Insulin prom inh -10, SDO1 yeast rescue 4.8*, ROMK primary 0.33, Measles CPE 10 and sdo1 rescue conf 0.036.
For CC(C)c1nnc(N2C(=O)c3oc4ccccc4c(=O)c3C2c2ccco2)s1 (configuration not stated) the results were Insulin prom inh -14, SDO1 yeast rescue 0.72, Measles CPE 4 and sdo1 rescue conf 0.077*.
Screening COc1ccc(C(=O)N2CCN=C2SCc2cccnc2)cc1OC returned SDO1 yeast rescue 2, Measles CPE 12 and sdo1 rescue conf 0.042.
`COc1ccc(OCCNC(=O)/C=C/c2ccc([N+](=O)[O-])cc2)cc1` gave Insulin prom inh 24, SDO1 yeast rescue 15*, ROMK primary -0.077, Measles CPE 20 and sdo1 rescue conf 0.038.
Screening Cc1ccc(NC(=S)Nn2cnnc2)cc1 returned Insulin prom inh 29 and ROMK primary 0.19.
CCCN(CCC)CC(O)COc1ccc2c(c1)OCO2 (configuration not stated) was read as ROMK primary 0.38.
`CC(C)(C)c1nc(SCC(=O)c2ccccc2)c2ccccc2n1` gave ROMK primary -0.0069.
Screening COc1ccc(NC(=O)c2ccccc2NC(=O)CSc2ccc(Cl)cc2)cc1 returned Insulin prom inh 23, SDO1 yeast rescue -1.3 and Measles CPE 11.
CCC(C)[C@H](NC(=O)NCCCN1CCOCC1)C(=O)OC (some centres not stated) was read as Insulin prom inh -6, SDO1 yeast rescue 5.6*, ROMK primary -0.044, Measles CPE 12 and sdo1 rescue conf 0.065.
Screening Cn1cccc1C(=O)C(=O)Nc1ccc(Cl)cc1 returned Insulin prom inh -8, SDO1 yeast rescue -0.06 and Measles CPE 41*.
For O=C(COC(=O)c1cccc2ccccc12)NCCCc1ccccc1 the results were Insulin prom inh -21, SDO1 yeast rescue 11*, ROMK primary -0.025, Measles CPE 10 and sdo1 rescue conf 0.051.
Screening C(=N\N=C\c1cccnc1)/c1cccnc1 returned Insulin prom inh -16, SDO1 yeast rescue 0.48 and Measles CPE 4.
CC(C)OCCCNC(=O)NC12CC3CC(CC(C3)C1)C2 was read as Insulin prom inh inconclusive, SDO1 yeast rescue 9.4*, Measles CPE 4 and sdo1 rescue conf 0.079*.
Screening COc1ccc(-c2cc(C(F)(F)F)nc(SCC(=O)Nc3cc(C)on3)n2)cc1 returned Insulin prom inh 56, SDO1 yeast rescue 1.5, Measles CPE 4 and sdo1 rescue conf 0.084*.
`Cc1ccc(-n2nnnc2SCC(=O)Nc2nc(-c3ccc(F)cc3)cs2)cc1C` gave Insulin prom inh 29, SDO1 yeast rescue 0.64, Measles CPE 27 and sdo1 rescue conf 0.029.
CNc1oc(Cc2cccc3ccccc23)nc1C#N was read as Insulin prom inh 59, SDO1 yeast rescue -1.4, ROMK primary -1.8 and Measles CPE 9.
O=C(CCN1CCN(c2ccccc2)CC1)N/N=C/c1ccccc1O was read as ROMK primary -0.76.
`O=C(Cc1ccccc1)NCC(=O)OCC(=O)c1ccccc1Cl` gave ROMK primary -0.02.
Screening O=C(c1cccc(F)c1)N1CCCC(C(=O)N2CCCC2)C1 (configuration not stated) returned Insulin prom inh 0, SDO1 yeast rescue 0.13, ROMK primary 1.1, Measles CPE 17 and sdo1 rescue conf 0.083*.
For Cc1nc2nc(C)c(CCC(=O)N3CCc4ccccc43)c(C)n2n1 the results were Insulin prom inh -12, SDO1 yeast rescue 0.3, ROMK primary 0.48 and Measles CPE 6.
Cn1c(CNc2nc(-c3ccccc3)cs2)nnc1SCC(=O)OC1CCCCC1 was read as SDO1 yeast rescue -1.6, ROMK primary -2.2 and Measles CPE 6.
Screening Cc1nnc(-c2cnn(C)c2N)n1Cc1ccccc1 returned Insulin prom inh 42, SDO1 yeast rescue 1.4, ROMK primary 0.29 and Measles CPE 8.
